From PubChem BioAssay AID463200 (Sanford-Burnham Center for Chemical Genomics, 2010)
Some of the results follow. Unmarked numbers belong to inactive results. The source made the active and inactive calls. Rule as the data show it: active = z-score above about 6.3; inactive = the rest.

Assay: AML12 hepatocyte cytotoxicity, counter-screen for hepatic lipid droplet formation project, imaging, DAPI nuclear morphology imaging (AID 463200);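 also: compound exposure lasted overnight at 37 °C before fixation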
Conditions: AML12 mouse hepatocytes, at 5 µM, active compounds read high, cells fed 100 µM oleate overnight

Compound	z-score
CCCN(CCC)c1ccc(C(O)c2nnc(-c3ccccc3)o2)cc1 (configuration not stated)	-0.662
COc1ccc(/C=C(\NC(=O)c2ccc(OCC(C)C)cc2)C(=O)OCc2ccco2)cc1	-0.0226
COc1cccc(/C=C(/CC(=O)Nc2ccc(N3CCOCC3)cc2)c2nc3ccccc3s2)c1	0.0842
Cc1ccc(N2C(=O)C(NC(=O)c3c(F)cccc3F)(C(F)(F)F)C3=C2CC(C)(C)CC3=O)cc1 (configuration not stated)	-0.996
CCCCN1C(=O)/C(=C/C=C2/C=Cc3ccccc3N2CC)SC1=S	-0.15
COc1ccc(OC)c(-c2csc(-c3cccs3)n2)c1	-0.885
CC(NC(=O)c1cccc2ccccc12)c1ccc2c(c1)CCCC2 (configuration not stated)	8.48 (active)
Cc1c(C(=O)NCc2ccccc2)cnn1-c1ccccc1	-0.784
Cc1cc(NC(=O)CSc2nc(C(C)C)nc3sc4c(c23)CCC(C)C4)no1 (configuration not stated)	-0.355
CCOc1ccc(CCNC(=O)CCc2nnc3ccc(N4CCCC4)nn23)cc1OCC	-0.773
COc1ccc(Cl)cc1NC(=O)CN(C)C(=O)CCCc1c[nH]c2ccccc12	0.989
CCOc1ccc(CCNC(=O)Nc2ccccc2)cc1OCC	-0.203
